Most compounds without a hit are left out; they make up all but 15% or so of the library.
HCMV inh: human cytomegalovirus inhibition; HFF cells, HCMV-luciferase reporter, 72 h; active compounds read low; activity change, negative = inhibition, % at 57.5 µM; hit rate 4.5% among 410,000; in the data active means activity change below about -60%; inconclusive means no clear call, values can overlap the other calls; inactive means above about -39%; further: on the % scale 0 is the no-effect control and ±100 the full control effect
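Luciferase read-out from HCMV-luciferase-infected HFFs (MOI 1 PFU/cell) 72 h post infection at 37C; compounds added after 16 h cell attachment; activity normalized between buffer-only basal and Salinomycin (10uM) inhibitor controls.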
Pf growth 96h: inhibits malaria parasite growth, 96 h; P. falciparum luciferase reporter growth, 96 h; hit rate 6.9% among 320,000; Potency, µM (highest dose often 28.7 µM), for inactives: at the top dose activity change, negative = inhibition, most hits filed as inhibitors; further: potency means the concentration at half of the fitted maximal effect; on the % scale 0 is the no-effect control and ±100 the full control effect
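Cell-based qHTS: luciferase-tagged P. falciparum in erythrocytes (2% hematocrit, 0.05% parasitemia final) incubated with compounds for 96 hours, 37 C, 5% CO2; luciferase detection reagent then added and luminescence measured.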
Pf growth 48h: inhibits P. falciparum growth in the first generation, 48 h; P. falciparum luciferase growth in erythrocytes, 48 h; Potency, µM (series often up to 28.7 µM), without a hit: at the top dose activity change, negative = inhibition, usual class: inhibitors; hit rate 5.9% among 310,000; AID 504832; further: potency means the concentration at half of the fitted maximal effect; on the % scale 0 is the no-effect control and ±100 the full control effect
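Erythrocytes infected with P. falciparum carrying an integrated firefly luciferase reporter (2% hematocrit, 0.1% parasitemia final) were exposed to compounds in RPMI 1640 with 0.5% Albumax at 37 C, 5% CO2. Growth inhibition was scored as reduced luminescence.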
Sm TGR block: S. mansoni TGR enzyme inhibition. Q962Y6. purified TGR, DTNB reduction, TNB absorbance 405 nm. Potency, µM (titrated, usually from 114 µM), for inactives: at the top dose activity change, negative = inhibition, most hits filed as inhibitors. hit rate 3% among 360,000. AID 485364; further: potency means the concentration at half of the fitted maximal effect; on the % scale 0 is the no-effect control and ±100 the full control effect; nearly all actives have a fitted effect of over 60% in size
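TGR 20 nM + NADPH 100 uM (dispensed conc.), cpd preinc 15 min RT; start with NADPH (500 uM addition) then DTNB (15 mM addition). Kinetic TNB absorbance, 405 nm filter. Four-parameter Hill fit across titration.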
HCV inhibitor: HCV inhibition; Huh7.5.1 HCVcc-Cre infection, luciferase reporter, 44 h; Potency, µM (series often up to 41.8 µM), inactives show top-dose activity change, negative = inhibition, most hits filed as inhibitors; hit rate 3.4% among 340,000; AID 651820; further: potency means the concentration at half of the fitted maximal effect; on the % scale 0 is the no-effect control and ±100 the full control effect
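HCVcc-Cre virus at an moi near 0.5 was added right after compound to cells cultured 4 h from seeding (1,000 cells/well). Luciferase activity was determined 44 h later, 15 min after substrate addition at RT.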
SARS PLP yeast: SARS-CoV PLP inhibition in yeast | AID 485353 | S. cerevisiae expressing SARS-CoV PLpro, growth rescue | hit rate 0.19% among 330,000 | Potency, µM (highest dose often 32.9 µM), for inactives: top-dose activity, positive = growth rescue, usual class: activators; calls by dose curve; further: potency means the concentration at half of the fitted maximal effect; 0% is about no effect; nearly all actives have a fitted effect of over 55% in size
* hit, by the source's call; u = inconclusive; x = no result shown; [ ] = remark or other dose. Unless noted, the call rests on the fitted dose curve; in most records, active means well fitted curve in the direction sought with a large enough effect; inconclusive means small, poorly fitted or top-dose-only effect, or another doubt; inactive means no such curve, though single readings can be large; an effect the other way counts as inactive or inconclusive.

SMILES	HCMV inh	Pf growth 96h	Pf growth 48h	Sm TGR block	HCV inhibitor	SARS PLP yeast
CCc1ccccc1NC(=O)c1ccc(F)c(S(=O)(=O)N2CCN(c3ccccc3OC)CC2)c1	-62*	x	x	-4%	x	x
CCc1cc2c(=O)c(-c3nc4ccccc4n3C)coc2c(CN2CCCCC2C)c1O (stereo not drawn)	29	u	u	-1%	u	-1%
N#Cc1ccc(NC(=O)COCc2cc(-c3ccco3)on2)cc1	0	x	x	-8%	x	x
Cc1ccccc1-c1cc(C(=O)NCC2CC2)nn1CC1CC(c2cccc([N+](=O)[O-])c2)=NO1 (stereo not drawn)	-11	2.6µM*	5.2µM*	-4%	-29%	2%
COC1CC(NC(C)=O)C(OC(=O)c2ccccc2)C(CBr)O1 (stereo not drawn)	9	x	x	x	x	x
O=C(Nc1ccc(C(F)(F)F)cc1)C1=NN(C2CCS(=O)(=O)C2)C(=O)CC1 (stereo not drawn)	-7	u	u	-20%	10%	3%[6.58 µM]
CCOC(=O)N/N=C/c1ccc(OC)c(O)c1	-15	u	53%	-4%	16%	1%
O=C(CSCn1nnc2c(=O)[nH]c(Cc3ccc(F)cc3)nc21)Nc1cccc(C(F)(F)F)c1	13	x	x	-3%	x	x
COc1ccc(S(=O)(=O)N(C)CC(=O)N2CCN(c3ccc(F)cc3)CC2)cc1OC	-5	x	-23%	18%	-8%	2%
O=C1CC2(CCN(C(=O)c3ccc(F)cc3)CC2)Oc2ccccc21	-26	22%	-5%	-2%	8%	-2%
COc1ccccc1-c1cc2c(Nc3ccc(N4CCN(C)CC4)cc3)nccc2[nH]1	19	x	x	x	x	x
CC(=O)c1ccc(-c2nc3ccccc3n2C)o1	135	122%	99%	40µM*	-13%	-9%
Cn1c2ccccc2c(=O)c2c(=O)n(Cc3ccco3)c(-c3ccc(F)cc3)nc21	-32	u	u	40µM*	-22%	0%
Cc1cccn2c(=O)c(/C=C(\C#N)C(N)=O)c(N3CCN(c4ccccc4)CC3)nc12	u	u	u	-9%	2%	-2%
O=c1nc(Oc2ccccc2)nc2ncccn12	72	x	x	x	x	x
O=C(NC1CCSc2ccccc21)c1cccc([N+](=O)[O-])c1 (stereo not drawn)	-8	2.3µM*	1.5µM*	-20%	2%	6%
CCOC(=O)N(C)C[C@H]1OCc2cnnn2CCCC(=O)N([C@H](C)CO)C[C@H]1C	-13	x	x	x	x	x
CCS(=O)(=O)Nc1cccc(C(=O)O)c1	x	0%	-5%	-4%	10%	0%
Cn1c(N)c(C(=O)CSc2nnc(-c3c[nH]c4ccccc34)n2C2CC2)c(=O)[nH]c1=O	0	6.6µM*	u	-22%	1%	0%
COCCNC(=O)c1ccc2c(c1)NC(=O)C(CS(=O)(=O)Cc1ccc(F)cc1Cl)N2 (stereo not drawn)	33	x	x	-9%	x	x
CCC1=[N+](CC(=O)c2ccc(Br)cc2)CCn2c(C)ccc21	-28	u	5.9µM*	18µM*	-3%	7%
Cc1nc(C)c(C(=O)Nc2ccc(Oc3ccccc3)cc2)o1	-89*	x	78%	3%	u	-14%
COc1ccc2cc(C(c3nnnn3C(C)(C)C)N3CCSCC3)c(=O)[nH]c2c1 (stereo not drawn)	-14	-3%	12µM*	-6%	-24%	1%
CC1=CC(C)(C)N=C(Nc2nc(C)c3cc(C)cc(C)c3n2)N1	-97*	u	u	9%	u	2%
O=C1CCCN2N=C(SCC(=O)Nc3ccc([N+](=O)[O-])cc3)SC2=N1	-28	51%	5%	-5%	16%	1%
COc1cccc(-c2csc(N3CCN(CC(=O)NNC(=O)c4ccc(Cl)cc4)CC3)n2)c1	u	u	16%	5%	-28%	-4%
N#C/C(=C\c1ccc(-c2ccc(Br)cc2)o1)C(=O)NCCc1c[nH]c2ccccc12	-11	-6%	-6%	0%	22µM*	-2%
COc1ccc(NCC(=O)N/N=C/C=C\c2ccccc2)cc1	-23	2.6µM*	16%	8%	0%	-18%
